This is a sample that favours compounds with a hit; in the whole collection about 12% have one here.
PLK1 PBD inh: inhibitors of human PLK1 polo-box domain binding. P53350. Plk1 PBD binding of FITC phosphopeptide, fluorescence polarization. Potency, µM, hits mostly inhibitors. actives 2.8% (n = 360,000). AID 720504; also: series mostly up to about 57 µM; nearly all actives have a fitted effect of over 65% in size
JMJD2A Tudor inh: inhibitors of human JMJD2A Tudor domain; AlphaScreen JMJD2A-Tudor / H3K4me3 peptide binding; Potency, µM (series often up to 114 µM), hits mostly inhibitors; AID 504339; actives 4.4% (n = 390,000); O75164; also: nearly all actives have a fitted effect of over 50% in size
PI5P4Ka inh: inhibitors of human PI5P4K alpha. P48426. PI5P4Kalpha enzyme, ADP-Glo luminescence, 60 min; active compounds read low. max response, %. actives 1.2% (n = 330,000). AID 652105; active = max response of -50% or lower; inconclusive = between -30% and -50%; inactive = -30% or higher; also: value at the top dose of about 77 µM
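ADP-Glo luminescence end-point after a 60 min room-temperature kinase reaction. PI5P4Kalpha and substrate in HEPES pH 7.4 buffer with EGTA, 0.1% CHAPS and 5% DMSO; ATP at 5 microM final.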
G9a inh: blocks human histone lysine methyltransferase G9a. Q96KQ7. G9a H3K9 monomethylation, AlphaScreen, 2 h. Potency, µM (series often up to 102 µM), most hits filed as inhibitors. actives 8.8% (n = 350,000). AID 504332; also: nearly all actives have a fitted effect of over 75% in size
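Enzyme 20 nM + cpd, 15 min RT; add b-H3K9 pep 500 nM / SAM 20 uM; 2 h RT; anti-H3K9me1 Ab 0.5 ug/mL + SA donor / anti-rabbit acceptor beads 20 ug/mL each, 10 min; AlphaScreen read.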
BAZ2B inh: blocks human BAZ2B; Q9UIF8; AlphaScreen BAZ2B-H3K14Ac peptide displacement; Potency, µM (highest dose often 114 µM), actives largely listed as inhibitors; actives 4.4% (n = 360,000); also: nearly all actives have a fitted effect of over 60% in size
Target sequence (Q9UIF8 whole entry, looked up): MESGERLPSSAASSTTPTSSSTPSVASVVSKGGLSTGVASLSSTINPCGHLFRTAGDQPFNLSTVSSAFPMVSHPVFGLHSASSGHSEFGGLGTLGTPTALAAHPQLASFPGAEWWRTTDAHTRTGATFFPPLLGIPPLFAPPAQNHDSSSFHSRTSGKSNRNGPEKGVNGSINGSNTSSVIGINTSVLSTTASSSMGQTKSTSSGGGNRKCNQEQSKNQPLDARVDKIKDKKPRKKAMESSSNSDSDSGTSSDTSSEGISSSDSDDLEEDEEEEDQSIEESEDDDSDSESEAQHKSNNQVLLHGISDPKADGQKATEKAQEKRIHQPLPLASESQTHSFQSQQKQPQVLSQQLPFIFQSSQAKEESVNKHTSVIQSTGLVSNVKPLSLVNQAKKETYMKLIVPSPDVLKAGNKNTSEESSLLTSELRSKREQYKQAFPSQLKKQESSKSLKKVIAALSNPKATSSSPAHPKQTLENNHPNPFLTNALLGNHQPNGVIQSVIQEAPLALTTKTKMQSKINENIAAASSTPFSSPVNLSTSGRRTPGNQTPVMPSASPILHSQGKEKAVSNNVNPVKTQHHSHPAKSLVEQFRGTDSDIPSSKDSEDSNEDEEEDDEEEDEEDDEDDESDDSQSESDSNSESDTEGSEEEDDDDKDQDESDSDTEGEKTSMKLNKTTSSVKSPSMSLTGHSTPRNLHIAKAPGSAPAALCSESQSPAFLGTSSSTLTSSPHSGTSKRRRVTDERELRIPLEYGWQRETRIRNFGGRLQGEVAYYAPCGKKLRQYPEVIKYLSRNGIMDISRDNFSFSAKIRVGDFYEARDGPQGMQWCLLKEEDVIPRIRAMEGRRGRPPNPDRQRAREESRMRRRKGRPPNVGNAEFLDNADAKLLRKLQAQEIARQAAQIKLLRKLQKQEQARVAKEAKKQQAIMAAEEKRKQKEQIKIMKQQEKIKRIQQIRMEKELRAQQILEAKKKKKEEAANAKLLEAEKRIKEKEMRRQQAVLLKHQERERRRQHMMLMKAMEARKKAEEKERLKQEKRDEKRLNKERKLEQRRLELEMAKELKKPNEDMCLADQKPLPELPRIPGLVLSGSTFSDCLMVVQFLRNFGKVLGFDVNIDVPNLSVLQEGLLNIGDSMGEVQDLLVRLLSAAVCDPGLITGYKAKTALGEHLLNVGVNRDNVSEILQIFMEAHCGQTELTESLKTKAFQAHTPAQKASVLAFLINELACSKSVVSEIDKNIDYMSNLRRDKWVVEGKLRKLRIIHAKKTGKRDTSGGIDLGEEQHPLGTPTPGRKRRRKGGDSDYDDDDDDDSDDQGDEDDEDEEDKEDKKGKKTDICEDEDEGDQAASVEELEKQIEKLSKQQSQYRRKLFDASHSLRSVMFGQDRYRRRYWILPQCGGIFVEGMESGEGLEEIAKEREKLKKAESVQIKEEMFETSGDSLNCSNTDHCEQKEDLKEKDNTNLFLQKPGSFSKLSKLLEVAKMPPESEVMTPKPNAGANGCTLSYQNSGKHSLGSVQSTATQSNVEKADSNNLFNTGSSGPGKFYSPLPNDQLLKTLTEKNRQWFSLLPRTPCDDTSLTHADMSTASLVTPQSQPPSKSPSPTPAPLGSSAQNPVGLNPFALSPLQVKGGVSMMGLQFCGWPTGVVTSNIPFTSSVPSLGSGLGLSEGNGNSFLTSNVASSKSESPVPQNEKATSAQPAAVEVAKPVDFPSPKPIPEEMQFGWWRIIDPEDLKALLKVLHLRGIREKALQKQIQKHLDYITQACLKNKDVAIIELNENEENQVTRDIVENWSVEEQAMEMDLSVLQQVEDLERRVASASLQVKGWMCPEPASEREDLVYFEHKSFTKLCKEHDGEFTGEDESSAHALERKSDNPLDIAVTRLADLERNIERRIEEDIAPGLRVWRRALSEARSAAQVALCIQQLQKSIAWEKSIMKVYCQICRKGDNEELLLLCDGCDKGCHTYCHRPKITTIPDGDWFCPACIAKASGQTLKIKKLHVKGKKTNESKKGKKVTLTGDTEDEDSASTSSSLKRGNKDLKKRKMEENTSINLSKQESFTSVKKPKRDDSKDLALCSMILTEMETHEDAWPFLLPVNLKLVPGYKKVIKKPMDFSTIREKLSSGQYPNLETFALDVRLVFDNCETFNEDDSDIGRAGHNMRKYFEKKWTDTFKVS
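AlphaScreen displacement: compounds (up to 110uM) incubated 30 min at room temperature with a preformed 50 nM BAZ2B/50 nM biotinylated H3K14Ac peptide complex in PBS pH 7.4 with Tween-20. Donor and acceptor beads at 10 ug/mL final added, 20 min light-protected before reading.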
HP1b chromo inh: inhibitors of HP1-beta chromodomain binding to methylated histone tails | AlphaScreen HP1-beta / biotin-H3K9me3 peptide binding | Potency, µM (top dose mostly 114 µM), hits mostly inhibitors | actives 0.56% (n = 390,000); also: nearly all actives have a fitted effect of over 70% in size
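AlphaScreen: HP1-beta (50 nM) preformed 30 min with biotin-H3(1-18)K9me3 peptide (50 nM) in PBS pH 7.4, 0.01% Tween-20. Compound added for 30 min at RT, then streptavidin donor/nickel chelate acceptor beads (10 ug/mL) for 30 min.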
A number is an active result; n = inactive; u = inconclusive; x = not tested or not shown; [ ] = remark or other dose. Unless noted, calls follow the shape of the dose curve; as a rule, active = well fitted curve in the direction sought with a large enough effect; inconclusive = small, poorly fitted or top-dose-only effect, or another doubt; inactive = no such curve, though single readings can be large; an effect the other way counts as inactive or inconclusive.

SMILES	PLK1 PBD inh	JMJD2A Tudor inh	PI5P4Ka inh	G9a inh	BAZ2B inh	HP1b chromo inh
CC(CN1CCCCC1)OC(=O)c1ccc2c(c1)OCO2 (stereo unspecified)	n	n	n	n[12.7 µM]	n	n
O=C(NCc1cc(Br)cc(Br)c1OC(=O)c1ccccc1[N+](=O)[O-])c1ccccc1	n	n	n	40µM	n	n
COc1ccc(CCN2C(=O)c3ccccc3NC2c2cc(Cl)c(O)c(OC)c2)cc1 (stereo unspecified)	n	n	n	71µM	n	n
Cc1ccc(NC(=O)CCCN2C(=O)c3cccc4cccc(c34)C2=O)cc1	26.7µM	79.4µM	n	n	n	n
COc1ccccc1NC(=O)C(=O)NCC(c1cccnc1)N1CCc2ccccc2C1 (stereo unspecified)	x	n	x	u	u	n
CCCCC(=O)Nc1ccc2c(c1)nc1n2CCN(CCOC)C1	n	n	n	31.6µM	n	n
CSc1ccccc1NC(=O)CN(C)C(=O)COc1cccc2cccnc12	n	22.4µM	n	x	x	n
COc1ccc(NC(=O)CN(C)C(=O)C(Sc2ccccc2)c2ccccc2)cc1 (stereo unspecified)	u	n	n	n[12.7 µM]	n	n
COC(=O)c1ccccc1NC(=O)Cc1nc(-c2ccccc2)sc1-c1ccc(C)cc1	n	n	n	45µM	n	n
COc1cc(C(c2c(C)[nH][nH]c2=O)c2c(C)[nH][nH]c2=O)cc(OC)c1OC	n	n	n	n	n	n
Cc1cccc(N(C(=O)c2snc(C(N)=O)c2N)C(C(=O)NCC2CCCO2)c2cccs2)c1 (stereo unspecified)	n	n	n	n	n	n
Cc1ccc(C(=O)Nc2cccc(C(=O)N3CCOCC3)c2)cc1	n	n	n	n	n	n
Cc1nc(Nc2ccccc2O)c2oc3ccccc3c2n1	n	n	n	n	n	n
COc1cccc(CN(C)C(=O)c2ccc(NC(=O)CC3SC(N4CCCC4)=NC3=O)cc2)c1OC (stereo unspecified)	n	n	n	n	n	n
CCOc1ccc(NC(=O)Cc2ccc(NC(=O)N3CCCCc4ccccc43)cc2)cc1	x	n	x	n	n	n
CNC(=S)N/N=C/c1ccccc1Cl	n	n	n	n	n	n
Cc1ccc(CN(C(=O)COc2ccc(C(C)(C)C)cc2)C2CCS(=O)(=O)C2)o1 (stereo unspecified)	x	u	x	n	n	n
COc1cc(/C=N/n2c(-c3ccccc3)n[nH]c2=S)cc(OC)c1OC	n	5µM	n	x	n	u
CCOC1=NN(c2ncc(C(F)(F)F)cc2Cl)C(=O)C1	23.8µM	u	n	n	n	n
CCNC(=S)NNC(=O)CSc1nc2ccccc2n1C	n	89.1µM	n	x	n	n
CN(C)c1ccc(CC2C(=O)Nc3ccccc32)cc1 (stereo unspecified)	n	7.1µM	n	3.2µM	u	28µM
Cc1ccc(CCN2C(Nc3ccccc3)=NC[C@@H]2C)cc1	n	n	n	n[2.33 µM]	n	n
CC(=O)N1CCc2c(sc(NC(=O)CS(=O)(=O)c3ccc(F)cc3)c2C(N)=O)C1	u	n	n	50µM	n	n
Nc1[nH]nc2ncc3cc4ccccc4nc3c12	n	n	n	35.5µM	u	n
O=C(CSC1=NS(=O)(=O)c2cc(F)ccc2N1)NCCc1ccccc1	n	n	n	n	n	n
SMILES	PLK1 PBD inh	JMJD2A Tudor inh	PI5P4Ka inh	G9a inh	BAZ2B inh	HP1b chromo inh
CCCCc1ccc(NC(=O)c2cc3c(=O)n4ccccc4nc3s2)cc1	x	n	x	n	n	n
S=C(NC1CCCCC1)N1CCn2cccc2C1c1ccncc1 (stereo unspecified)	n	n	n	u	50.1µM	n
O=C(Nc1ccc(C(F)(F)F)cc1)N1CCC(N2CCCCC2)CC1	x	n	x	n	n	n
Cc1ccc(/C=c2/sc3n(c2=O)CCCN=3)o1	n	n	n	8.91µM	n	n
Oc1cccc(C(=S)N2CCCCC2)c1	11µM	n[11.4 µM]	n	32µM	n	n
CCOC(=O)c1sc(NC(=O)Cc2ccccc2OC)nc1C	u	n	n	39.8µM	n	n
COc1cc(CC(CC(=O)O)CC(C)OCc2ccccc2)cc(OC)c1 (stereo unspecified)	n	n	n	1.41µM	n	n
CCOC(=O)c1c(C)[nH]c(C)c1S(=O)(=O)NCc1cc(C)ccc1C	n	u	n	u	50µM	n
CCCCn1nnnc1SCC(=O)Nc1sc2c(c1C#N)CCCC2	n	n	n	u	n	n
COc1ccc(C)cc1NC(=O)c1cc(S(=O)(=O)NC2CCCCCC2)ccc1F	x	n	x	n	n	n
Cc1ccc(OCCOCCN(C)C)c(Cl)c1	n	39.8µM	n	8.91µM	79.4µM	u
CCc1ccc2[nH]c(C(=O)Nc3ccc(C)c(F)c3)cc2c1	u	n	n	n[2.33 µM]	n	n
CCCCNS(=O)(=O)c1cc(-c2nn(C)c(=O)c3ccccc23)ccc1C	n	n	n	n	u	n
COc1ccc(C(=O)N2CCCCC2c2cc(C(=O)Nc3cccc(C#N)c3)no2)cc1 (stereo unspecified)	n	x	n	x	x	x
CC(Sc1nnc(-c2cccnc2)n1N)C(=O)N1CCOCC1 (stereo unspecified)	n	n	n	n	n	n
Cc1ccc(S(=O)(=O)N2CCN(C(=O)Cc3ccc(S(=O)(=O)N4CCOCC4)s3)CC2)cc1	n	n	n	79µM	n	n
Cn1cccc1C1CCCN1CC(=O)Nc1ccc(C(N)=O)cc1 (stereo unspecified)	n	n	n	x	x	n
Cc1cc(OC(=O)c2ccco2)c(Sc2ccccc2[N+](=O)[O-])c(=O)o1	5.32µM	u	n	31.6µM	u	n
CC(C)N1CCC(C)(C(=O)Nc2cccc3c2CCCC3)C1 (stereo unspecified)	n	x	n	x	x	x
CC(=C/C(=O)O)/C=C/c1ccc(Cl)o1	u	n[11.4 µM]	n	11µM	50µM	71µM
